Most compounds without a hit are left out; they make up all but 7.3% or so of the library.
FMDV antiviral – foot and mouth disease virus antiviral activity | Potency, µM (titrated, usually from 57.9 µM), hits mostly inhibitors | 410,000 compounds, 1.2% hits | FMDV antiviral cell-based qHTS; calls by dose curve; tested in HEK293T cells; note: read-out not given here; nearly all actives have a fitted effect of over 45% in size
VACV mCherry inh – inhibitors of vaccinia virus infection (mCherry reporter signal) | Vaccinia virus mCherry reporter infection, fluorescence | Potency, µM (highest dose often 36.5 µM), actives largely listed as inhibitors | 310,000 compounds, 0.63% hits | AID 720579; calls by dose curve; tested in A549 cells; note: nearly all actives have a fitted effect of over 35% in size
HCV inhibitor – inhibitors of hepatitis C virus infection; Huh7.5.1 HCVcc-Cre infection, luciferase reporter, 44 h; Potency, µM (titrated, usually from 41.8 µM), actives largely listed as inhibitors; 340,000 compounds, 3.4% hits; AID 651820; active = well fitted inhibition curve with a large enough effect; inconclusive = small, poorly fitted or top-dose-only effect, or another doubt; inactive = no such curve, though single readings can be large or run the other way
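Reporter virus HCVcc-Cre (~0.5 moi) infects cells exposed to compound; seeding density 1,000 cells/well with 4 h settling beforehand. Luminescence, 15 sec read, taken 44 h post-infection following a 15 min RT substrate incubation.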
HCMV antiviral – blocks human cytomegalovirus replication | activity change, negative = inhibition, % at 57.5 µM | HFF cells, HCMV-luciferase reporter, 72 h; active compounds read low | 410,000 compounds, 4.5% hits; in the data active = activity change below about -60%; inconclusive = no clear call, values can overlap the other calls; inactive = above about -39%
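Cell-based, HFFs, 1000 cells/well, 16 h 37C; cpds in DMSO + HCMV-luc, MOI 1 PFU/cell; 72 h 37C; OneGlo luminescence after 5 min RT; norm. to buffer vs Salinomycin 10uM.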
Vaccinia Venus – inhibitors of vaccinia virus (Venus reporter); Vaccinia virus Venus reporter expression, fluorescence; Potency, µM (top dose mostly 36.5 µM), most hits filed as inhibitors; 330,000 compounds, 0.46% hits; calls by dose curve; tested in A549 cells; note: nearly all actives have a fitted effect of over 30% in size
A number is an active result; . = inactive; ? = inconclusive; / = no result given; ! = not confirmed by another sample; [ ] = another dose, or the depositor's remark.

SMILES	FMDV antiviral	VACV mCherry inh	HCV inhibitor	HCMV antiviral	Vaccinia Venus
O=C(NCCC1=CCCCC1)c1ccc(Cl)c(S(=O)(=O)N2CCCCC2)c1	?	/	?	-81	/
COc1ccc2[nH]cc(CCNc3ncnc4ccc(-c5ccccc5C#N)cc34)c2c1	.	.	/	/	.
COc1c2ccccc2c(OC)c2ccccc12	.	.	.	-64	.
Cc1ccc(C(=O)COC(=O)c2cccc(NC(=O)c3ccc([N+](=O)[O-])cc3[N+](=O)[O-])c2)cc1	?	/	11µM	.	/
CCCC(=O)NC(c1ccc(Cl)cc1Cl)c1ccc2cccnc2c1O (stereo unspecified)	.	?	?	-105	?
COCC1CCN(Cc2cn(Cc3ccccc3)nc2-c2cc3ccccc3o2)CC1	.	.	.	.	.
CC(=O)OCC1OC(n2ccc(=O)[nH]c2=O)C(O)C1O (stereo unspecified)	.	.	.	.	.
CCN(CCNC(=O)Nc1ccc(Cl)cc1)c1ccccc1	?	/	14µM	.	?
Cc1ccc(F)cc1NC(=O)CSc1nc(-c2cccs2)cc(C(F)(F)F)n1	.	.	/	-76	.
O=C(NNC(=O)c1ccccc1OCc1ccc(F)cc1)c1ccccc1O	.	?	6.3µM	-95	?
OCCN1CCN(Cc2cccc(Oc3ccc(Cl)cc3)c2)CC1	.	.	11.2µM	.	.
CN(C)CC(=O)N[C@@H]1CC[C@@H](CC(=O)NCCN2CCCCC2)O[C@@H]1CO	.	.	/	-100.1	.
COc1ccc(N(CC(=O)N2CCN(c3cccc(Cl)c3)CC2)S(=O)(=O)c2c(C)noc2C)cc1	.	.	?	-67.2!	.
O=C(CN1CCN(C(=O)c2ccc(-c3nc4ccccc4s3)o2)CC1)Nc1ccccc1Cl	.	.	11µM	.	.
CCCCc1cc(=O)oc2c(CN(C)C)c(O)ccc12	.	.	.	.	.
COc1cc(C(N)=O)cc(Cl)c1OCc1ccccc1	.	.	.	.	.
Clc1cnc(N/N=C/c2cccs2)c(Cl)c1	.	.[1.46 µM]	.	.	?
CN(C)c1ccc(NC(=O)Cn2cc3c(n2)CCCC3)cc1	.	.	.	-99	.
Cc1cc(C)cc(-n2c(SCC(=O)NC3CCCCC3)nc3c([nH]c4ccccc43)c2=O)c1	.	.	/	.	.
O=C(NCCc1nnc2n1CCN(Cc1c(F)cccc1F)CC2)c1ccco1	.	.	/	/	.
Cc1cccc(CCNC(=O)C2CCC(CNS(=O)(=O)c3c(C)cc(C)cc3C)CC2)c1 (stereo unspecified)	.	.	/	.	.
CN(C)CCNC(=O)c1cccc(-c2cnc3c(NC=O)cc(-c4cccc(F)c4)cn23)c1	.	.	/	-87.4	.
COc1ccc(/C(N)=N/OC(=O)c2ccc(OC)c([N+](=O)[O-])c2)cc1OC	.	.	35µM	.	.
O=C(CN1CCN(C(=O)c2ccc(-c3nc4ccccc4s3)o2)CC1)Nc1ccc(F)cc1	?	/	13µM	.	/
NC(=O)C1CCN(C(=O)c2cccc(CN3C(=O)c4ccccc4C3=O)c2)CC1	.	.	.	.	.
SMILES	FMDV antiviral	VACV mCherry inh	HCV inhibitor	HCMV antiviral	Vaccinia Venus
O=C(NNC(=O)c1ccccc1OCc1ccccc1)c1ccccc1O	.	7.1µM	?	-88	?
COc1ccnc(Oc2ccccc2)c1C(=O)N/C=N/OCc1ccc(F)cc1Cl	/	.	.	.	.
COc1ccc(Cl)c(Cn2c(NCc3ccco3)nc3c2c(=O)n(C)c(=O)n3C)c1	?	/	?	.	.
O=C(CCn1c(=O)[nH]c2ccsc2c1=O)N1CCN(c2cccc(Cl)c2)CC1	?	/	.	.	/
CC(OC(=O)Cc1ccsc1)C(=O)Nc1ccc(Cl)cn1 (stereo unspecified)	.	.	22µM	.	.
O=C1CCCc2cc3c(cc21)CC1(C3)Cc2cc3c(cc2C1)C(=O)CCC3	?	.	11µM	-81	?
O=C1Nc2ccc(F)cc2C12SCCS2	.	.	.	-107	.
CC(=O)c1ccc(-c2cc(F)cc3c2OC(CNC(=O)C(C)N2CCOCC2)C3)s1 (stereo unspecified)	.	.	/	/	.
CCOC(=O)c1c(S(=O)(=O)N2CCCC(C(=O)NCc3ccccc3OC)C2)c(C)n(C)c1C (stereo unspecified)	.	.	/	.	.
O=C(NCCSCc1c(F)cccc1Cl)c1ccc(CN2CCOCC2)cc1	?	.	?	-63	.
CC(C)C1C(=O)N(Cc2cn(CC3CCCCC3)nn2)CCS(=O)(=O)N1Cc1ccc(-c2ccc(Cl)cc2)cc1 (stereo unspecified)	.	10µM	/	.	?
Cc1ccc(-c2cc3c(N4CCN(c5cc(C)ccc5C)CC4)nccn3n2)cc1	.	.	/	.	.
CCc1noc(C)c1C(=O)Nc1ccc(C)c(S(=O)(=O)N2CCCCCC2)c1	28µM	.	13µM	.	.
CC(=O)N1c2ccc(S(=O)(=O)NCCC(=O)Nc3ccc(Br)c(C)c3)cc2CC1C (stereo unspecified)	?	.	/	?	?
Cc1ccc(Cc2c(C)nc3nc(SCC(=O)NCCN4CCCCCC4)nn3c2C)cc1	/	/	/	.	/
Cc1ncc([N+](=O)[O-])n1CC(C)O (stereo unspecified)	.	.	2.8µM	.	.
Cc1ccccc1NC(=O)C1CCN(S(=O)(=O)c2c(C)noc2/C=C/c2ccco2)CC1	.	.	/	.	.
Cc1c(C#N)c2ccccc2n1CC(=O)NCc1ccccc1	.	/	.	.	.
c1cc2c3c(c1)CCCN3CCC2	/	.	/	/	.
COc1ccc(OCC(=O)N2CCC(c3nc4ccccc4s3)CC2)cc1	.	.	/	.	.
Cc1ccc(S(=O)(=O)NCC(=O)NCC(=O)N(C)Cc2ccc3ccccc3c2)cc1C	?	.	10µM	.	.
NC(=S)NN=C1CCCCCCCCCC1	?	?	11.2µM	.	?
CN(C)S(=O)(=O)Oc1ccsc1C(=O)Nc1cccc(Cl)c1Cl	.	.	?	-68	.
O=C(CSc1cn(CCNC(=O)c2cccc(C(F)(F)F)c2)c2ccccc12)Nc1ccc2c(c1)OCCO2	25.1µM	?	/	-82.8	?
O=[N+]([O-])c1ccc(C(O)CN2CCOCC2)cc1 (stereo unspecified)	.	.	.	.	.
SMILES	FMDV antiviral	VACV mCherry inh	HCV inhibitor	HCMV antiviral	Vaccinia Venus
Cc1nc(N2CCC(C)CC2)c2c(C)c(C(=O)Nc3ccc(C(F)(F)F)cc3)sc2n1	?	.	11.2µM	.	.
CCC(CC)C(=O)Nc1ccc2nc(SCC(=O)N3CCOCC3)sc2c1	.	.	/	.	.
COc1oc(C(=O)NC2CCCCC2)c(-c2ccc(Cl)cc2)c1S(=O)(=O)c1ccccc1	.	.	?	-64	.
Cc1ccsc1/C=C1\C(=O)NC(=S)N(C)C1=O	32µM	/	.	-102	/
Cc1ccc(NC(=O)c2ccccc2)cc1	.	.	.	.	.
NS(=O)(=O)c1ccc(CCNC(=O)c2ccc(Cl)c(S(=O)(=O)N3CCCCC3)c2)cc1	45µM	.	.	?	.
c1cnc2c(c1)ncc1cscc12	.	.	.	.	.
